The record followed here is PubChem BioAssay AID1662 (Broad Institute, 2009).

In general, inhibition refers to the change of the read-out against control, counted positive when it falls.

Screen size: about 300,000 compounds; about 4,000 (1.3%) were called active. Many of the other results were omitted from the sample, so actives are more common in it than they were. A number with no mark means an inactive call.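 How the source made its calls: active means mean replicate score, as percent of positive control median, at least 50; inconclusive means mean below 50 but one replicate at or above 50; inactive means mean and every replicate below 50.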

This test can be described thus: kanamycin survival loss of SKKanGAS strain – BacTiter-Glo luminescence, streptokinase expression inhibitor project, primary screen (AID 1662).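 Further: strain carries kanamycin resistance gene driven by streptokinase promoter and grows in 40 µg/ml kanamycin; loss of luminescence reflects streptokinase promoter inhibition or plain growth inhibition; 0% = median of DMSO wells and 100% = positive control at its reference dose.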 Particulars: S. pyogenes SKKanGAS, kanamycin growth, 6 h, at 7.5 µM, hits give high values.
As for `Nc1nc(SCC(=O)NNc2c(Cl)cc(Cl)cc2Cl)n[nH]1`, the inhibition is 7.52%.
As for `CC1(C)c2[nH]c3ccccc3c2C[C@H]2C(=O)N(N)CC(=O)N21`, the inhibition was 1.39%.
The result for `COc1ccccc1NC(=O)CSc1nc2sc(C)c(C)c2c(=O)n1Cc1ccco1` reads 52.6% (active).
On to `CCOc1ccc(C(=O)Nc2c3c(nn2-c2ccccc2)CS(=O)(=O)C3)cc1`, for which the inhibition is 1.84%.
Regarding `CC[C@H]1OC(=O)[C@H](C)[C@@H](O[C@H]2C[C@@](C)(OC)[C@@H](O)[C@H](C)O2)[C@H](C)[C@@H](O[C@@H]2O[C@H](C)C[C@H](N(C)C)[C@H]2O)[C@](C)(O)C[C@@H](C)[C@@H]2N[C@@H](COCCOC)O[C@H]([C@H]2C)[C@]1(C)O`, the inhibition is 106% (active).
`Cc1ccc(-c2nn(-c3ccccc3)cc2/C=N/NC(=O)c2ccc3c(c2)OCO3)cc1`: the inhibition was 11.9%.
As for `O=C(NNC(=S)NCc1ccco1)C(c1ccccc1)c1ccccc1`, the inhibition was 12.9%.
The result for `CC1CN(C(=S)Nc2ccccc2F)CC(C)O1` (configuration not stated) reads -2.73%; that for `CCCNC(=O)C(=O)Nc1cc2c3c(c1)CCC(=O)N3CCC2`, -4.99%; that for `CCNC(=O)c1cnn(-c2ccccc2)c1-c1ccccc1`, -2.93%.
In the case of `CCCCC(NS(=O)(=O)c1ccc(C)cc1)C(=O)Oc1ccc2c3c(c(=O)oc2c1)CCC3` (configuration not stated) it was 8.5%.
As to `O=C(O)CCN(Cc1ccccc1)S(=O)(=O)c1c(Cl)cccc1Cl`, the inhibition was 8.43%.
For `Cc1nc(NC(=O)c2ccc3c(c2)OCCO3)ccc1Br`, the inhibition is -9.44%.
The result for `CC(=O)Nc1ccc(NC(=S)NC(=O)c2ccc([N+](=O)[O-])c(C)c2)cc1` reads -0.0689%; that for `CC(=O)Nc1ccc(NC(=O)CSc2ncnc3c2cnn3Cc2ccccc2)cc1`, 3.94%; that for `CCCCN=C1C([N+](=O)[O-])=CC=C2C1=NC1(CCCCC1)N2O`, 2.56%.
In the case of `COc1ccc(-c2nn(-c3ccccc3)cc2/C=C2/SC(=S)N(CCCC(=O)O)C2=O)c(C)c1` it was 46.2%; in that of `CC(=O)Nc1ccc(NS(=O)(=O)c2ccc3c(c2)NC(=O)CC(=O)N3)cc1`, -2.61%.
Consider `Cc1nn(-c2ccccn2)c2c1C(c1ccncc1)C1=C(CC(C)(C)CC1=O)N2` (configuration not stated), for which the inhibition was -3.06%.
The result for `O=c1[nH]c(CCl)nc2cc(-c3ccc(Cl)cc3)sc12` reads 29.5%.
In the case of `CC(=O)N[C@H]1[C@H]([C@H](O)[C@H](O)CO)OC(C(=O)O)=C[C@@H]1O` it was -0.96%; in that of `CC1=CC=CN2C1=NC(=O)CC2(C)C(=O)N(CC(=O)NC1CCCC1)c1ccccc1C` (configuration not stated), 1.46%.
The result for `Cc1ccc(-c2csc(N3CCN(c4cc5c(cc4Cl)nc(-c4ccncc4)n5CCOCCO)CC3)n2)cc1` reads 47.5%; that for `COc1ccc2nc(Nc3nc4ccc(NC(C)=O)cc4s3)sc2c1`, 54.9% (active); that for `CC1=C2C(=O)OC(c3ccoc3)C2(C)CCC1` (configuration not stated), -13.7%.
Turning to `CC(=O)c1cccc(NC(=O)C2CCN(C(=O)c3ccccc3Cl)CC2)c1`, the inhibition is -0.79%.
For `Cc1cccc(N2CCN(C(=O)c3cnn4c(C(F)F)cc(-c5ccccc5)nc34)CC2)c1C`, the inhibition was 38.6%.
In the case of `Cc1nnc(SCC(=O)Nc2cccc(N)c2)n1-c1ccccc1` it was 8.19%; in that of `O=C(Nc1c2c(nn1-c1ccccc1)CS(=O)(=O)C2)C1CCCC1`, -3.29%; in that of `CC(C)=CCc1c(O)c(CC=C(C)C)c2occ(-c3ccc(O)cc3)c(=O)c2c1O`, 105% (active).
Turning to `CN1CCN(C2Cc3ccc(Cl)cc3Sc3ccc(F)cc32)CC1` (configuration not stated), the inhibition is 68.7% (active).
As to `CCN(CC)S(=O)(=O)c1ccc(N2CCOCC2)c(NC(=O)C2CSC3(C)CCC(=O)N23)c1` (configuration not stated), the inhibition was 52.3% (active).
The result for `C=CCNC(=S)NNC(=O)c1cc(Cl)ccc1OC` reads 3.23%; that for `Cc1ccccc1-n1c(SCC(=O)Nc2cccc3ccccc23)nc(O)cc1=O`, 18.6%; that for `O=c1c([N+](=O)[O-])cccn1Cc1ccc(F)cc1Cl`, 55.4% (active).
For `COc1ccc(N=Nc2ccc(O)c(P(=O)(c3ccccc3)c3ccccc3)c2)cc1`, the inhibition was 41.2%.
In the case of `COc1ccc(Sc2nc(-c3ccccc3)ncc2OC)cc1` it was 0.835%; in that of `CCn1c2ccccc2c2cc(NC(=O)COC(=O)c3ccccc3Br)ccc21`, 2.54%.
`CS(=O)(=O)c1ccc(-c2nnn(CC(=O)Nc3ccc4c(c3)OCCO4)n2)cc1`: the inhibition was -16.5%.
On to `O=S(=O)(Nc1cccc(-c2ccc(N3CCOCC3)nn2)c1)c1ccc(Cl)c(Cl)c1`, for which the inhibition is 53.5% (active).
The result for `CC(=O)Nc1ccc(S(=O)(=O)Nc2nc(-c3ccc(C(C)(C)C)cc3)cs2)cc1` reads 0.664%; that for `C=CCOc1cccc(C2C(C(=O)c3ccc(C)o3)=C(O)C(=O)N2c2nnc(C)s2)c1` (configuration not stated), 7.43%.
The result for `CC1(C(=O)NNC(=S)NCC2CCCO2)CC1(Cl)Cl` (configuration not stated) reads 2.55%.
As to `CCOc1ccccc1/C=N/Nc1nc2ccccc2o1`, the inhibition is 2.09%.
For `CC(Oc1ccc2ccccc2c1)C(=O)NNC(=S)NC(=O)c1ccco1` (configuration not stated), the inhibition is 128% (active).
In the case of `COc1ccc(NC(=O)CCCC(=O)c2ccccc2)cc1` it was 1.96%; in that of `COC(=O)C1=C(C)NC2=C(C(=O)c3ccccc32)C1c1ccc(-c2ccc(C(=O)O)cc2)o1` (configuration not stated), 60.6% (active); in that of `COC(=O)c1ccc(C(=O)OC)c(NC(=S)N2CCN(c3cc(Cl)ccc3C)CC2)c1`, 14.5%.
Take `C/C(=N\NC(=O)c1ccoc1C)c1ccccc1O`: the inhibition was 4.94%.
Take `COc1cc(/C=C2\CCCc3c2nc2ccccc2c3C(=O)O)cc(Cl)c1O`: the inhibition is 15.8%.
In the case of `O=S(=O)(NC1CCCCC1N1CCCCC1)c1ccc(Cl)cc1` (configuration not stated) it was 1.78%.
On to `CC(C)Oc1ccc(/C=N/NC(=O)c2nnn(-c3nonc3N)c2CN(C)C2CCCCC2)cc1`, for which the inhibition is 18.9%.
Turning to `O=C(N/N=C/c1ccc([N+](=O)[O-])o1)c1cccc(S(=O)(=O)N2CCOCC2)c1`, the inhibition is 5.79%.
In the case of `COc1cccc2sc(Nc3nc(C)c(C(C)=O)s3)nc12` it was 53.7% (active); in that of `COc1ccccc1CCC(=O)OCC(=O)N1CCN(S(=O)(=O)c2ccc(C)cc2C)CC1`, -9.85%; in that of `O=C(CNC(=O)c1ccc(Br)o1)Nc1ccccc1`, -5.14%.
For the compound `O=C(Nc1ccccc1F)c1ccc2c(c1)OCO2`, the inhibition was 2.8%.
Turning to `CC(C)=CCCC1(C)C=Cc2c(ccc3c2[nH]c2cc(O)c(C)cc23)O1` (configuration not stated), the inhibition was 112% (active).
In the case of `CN(CC(=O)Nc1c(Cl)cccc1Cl)C(=O)CNC(=O)C1CCCCC1` it was -1.53%; in that of `O=C(CCc1ccccc1)NNC(=O)COc1ccc(Cl)cc1`, 5.54%; in that of `Brc1ccccc1C1Nc2cccc3cccc(c23)N1`, 56.8% (active).
Consider `NS(=O)(=O)c1ccc(NC(=S)NC(=O)c2cccc(Br)c2)cc1`, for which the inhibition is 0.49%.
In the case of `COc1cccc(CNC(=O)c2nnn(CC(=O)Nc3cc(C)ccc3C)c2N)c1` it was 11%; in that of `C=Cc1ccc(C(=O)N2CCCC(CCC(=O)N3CCN(c4ccccn4)CC3)C2)cc1` (configuration not stated), 4.83%; in that of `CCc1nnc(NC(=O)c2cccc(S(=O)(=O)N(C)c3ccc(OC)cc3)c2)s1`, 4.1%.
In the case of `COc1cc(NS(=O)(=O)c2ccc3ccccc3c2)c2ncccc2c1` it was 85% (active); in that of `C=CCNc1nc(N)c([N+](=O)[O-])c(NC2CCCCC2)n1`, 6.03%.
In the case of `CN(C)CCNc1ccc(-c2n[nH]c(=O)c3ccccc23)cc1[N+](=O)[O-]` it was -10.2%.
As for `Cc1cc(C)c2nc(N(CCN(C)C)C(=O)/C=C/c3cccs3)sc2c1`, the inhibition is 3.15%.
Regarding `Cn1cccc1C(C#N)c1ccccc1C#N` (configuration not stated), the inhibition is 0.367%.
The result for `N#Cc1ccc(Oc2cc(C(F)(F)F)nc(-c3ccccn3)n2)cc1` reads -2.81%.
The result for `CCOC(=O)C1CCN(C(=O)COC(=O)C2CCN(S(=O)(=O)c3ccc4c(c3)OCCO4)CC2)CC1` reads 19.6%; that for `CCc1nc2ccc(C(=O)N3CCN(c4cccc(Cl)c4)CC3)cc2nc1CC`, 7.12%.
For `Cc1c(CC(=O)NCCCCCC(=O)O)c(=O)oc2cc3occ(-c4ccccc4)c3cc12`, the inhibition was 18.7%.
For `NNc1nc2c(Cl)cccc2s1`, the inhibition is -7.59%.
In the case of `CCCc1cc(=O)[nH]c2nnc(SCC(=O)Nc3nnc(SCC)s3)n12` it was 15.3%.
The result for `O=C(c1ccco1)N1CCN(C(=O)c2cc(-c3ccccc3F)no2)CC1` reads 63.3% (active); that for `COc1ccc2nc(NC(=O)NC3CCCCC3)sc2c1`, -5.74%; that for `O=C(NCCS(=O)(=O)N1CCN(c2ccccc2)CC1)c1ccco1`, -0.162%.
In the case of `Cc1cccc(N(CC(=O)N=Nc2c(O)[nH]c3ccccc23)S(C)(=O)=O)c1C` it was 15.7%; in that of `COc1cc(/C=N\Nc2nc(-c3cccs3)c(NC(C)=O)s2)ccc1O`, 1.83%.
Consider `CCOC(=O)N1CCN(S(=O)(=O)c2ccc(OC)cc2)CC1`, for which the inhibition is -0.833%.
As for `COc1cc(OC)cc(C(=O)NC(=S)N2CCN(c3ccc(C(F)(F)F)cc3[N+](=O)[O-])CC2)c1`, the inhibition is 86.6% (active).
In the case of `CC(C)c1nc2cc(C(=O)NC(C)c3cnn(C)c3)ccc2o1` (configuration not stated) it was -0.746%; in that of `C=CCC(C(=O)c1ccccc1)[N+](C)(C)CC=C` (configuration not stated), 2.59%.
As to `COc1ccc(C(CNC(=O)c2cc3c(s2)CCCC3)N2CCOCC2)cc1` (configuration not stated), the inhibition is -4.29%.
Take `Cc1cccc(OC(=O)c2sc3ncn(C)c(=O)c3c2C)c1`: the inhibition is 82.2% (active).
The result for `O=C(Nc1ccccc1)N1CCN(C(=O)Nc2ccccc2)CC1` reads 3.57%; that for `CC(C)CCC(C)NC(=O)c1ccc2nccnc2c1` (configuration not stated), -6.24%.
The result for `Cc1ccc(NS(=O)(=O)c2ccc(C)c(NC(=O)COc3ccc4ccccc4c3)c2)c(C)c1` reads 29.6%; that for `COc1cc2ccccc2cc1C(=O)Nc1ccc(NC(=O)c2cccs2)cc1`, 64.7% (active); that for `O=S(=O)(NCC1CC1)c1ccc(F)c(Cl)c1`, -1.69%.
